Active and inactive are the calls of the source.

The subject of assay [1] is Human papillomavirus type 1a protein E7 (residues 44-93). The assay can be described thus: HPV1a E7 fragment binders on microarrays, primary screen, biochemical, small-molecule microarray, residues 44-93, 635 nm fluorescence (AID 1108).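 Also: E7 fragment applied at 1 µg/mL in TBST for 1 h at 4 C; score combines spot fluorescence with its signal to noise ratio.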 The note with it: small-molecule microarray binding, fluorescence 635 nm; higher = more signal.
The nature of assay [2]: modulators of HCV replicon luciferase signal, primary screen, HCV replication inhibitor project, Huh7 cells, luciferase reporter (AID 1109).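 Also: huh7 hepatoma cells harbouring a luciferase neomycin HCV replicon reporter; luciferase luminescence as measure of HCV replicon replication; test concentration not given here.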 To be noted: 48 h, higher = more signal.
For assay [3], the target named is Left-right determination factor 2 (Homo sapiens) (UniProt O00292). The assay is described as follows: LEFTY2 binders on small-molecule microarrays, primary screen, biochemical, small-molecule microarray, 635 nm fluorescence scan (AID 1110). The note with it: LEFTY2 binding, higher = more signal.
Chain of Left-right determination factor 2 (Homo sapiens) (O00292 whole entry, looked up): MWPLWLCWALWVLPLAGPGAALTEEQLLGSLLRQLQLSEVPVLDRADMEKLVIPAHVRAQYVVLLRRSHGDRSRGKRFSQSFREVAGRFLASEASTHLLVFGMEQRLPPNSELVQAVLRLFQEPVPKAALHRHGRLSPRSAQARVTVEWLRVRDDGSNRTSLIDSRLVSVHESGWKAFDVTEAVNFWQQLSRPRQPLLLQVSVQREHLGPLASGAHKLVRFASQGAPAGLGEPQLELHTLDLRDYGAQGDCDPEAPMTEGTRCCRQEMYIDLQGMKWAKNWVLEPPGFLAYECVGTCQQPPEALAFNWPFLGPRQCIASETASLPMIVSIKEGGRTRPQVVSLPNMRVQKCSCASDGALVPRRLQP
Assay [4] addresses Calmodulin-1 (Homo sapiens) (UniProt P0DP23). The assay can be described thus: CALM1 binders on microarrays, EGTA buffer, profiling panel, biochemical, small-molecule microarray, Cy5-labelled CALM1 (AID 1111).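 Also: labelled calmodulin applied in Tris saline Tween buffer holding calcium plus EGTA and DTT.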 The note with it: Cy5-CALM1 binding fluorescence, higher = more signal.
For assay [5] the target is unchanged. The assay is described as follows: calcium-bound CALM1 binders on microarrays, profiling panel, artefact control for SMM control-protein annotation, biochemical, small-molecule microarray, Cy5-labelled CALM1, plus calcium (AID 1112).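 Also: score merges spot fluorescence with signal to noise from triplicate slides.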 The note with it: Cy5-CALM1 binding fluorescence, higher = more signal.
Assay [6] in a line: small-molecule microarray binders of probe aWnt5a, primary screen, biochemical, biotinylated probe, 635/667 nm fluorescence (AID 1113).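 Also: score merges 667 nm fluorescence intensity with signal-to-noise per printed feature.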 The note with it: higher = more signal.
Assay [7] can be described thus: small-molecule microarray binders of probe aShh, primary screen, biochemical, biotinylated probe, 635/667 nm fluorescence (AID 1114).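 Also: probe is biotin-labelled aShh protein from a stem cell growth factor screen; measures binding of labelled protein to compounds printed on the slide; score merges feature fluorescence at 667 nm with signal-to-noise.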 The note with it: higher = more signal.
The nature of assay [8]: small-molecule microarray binders of probe aNog, primary screen, biochemical, biotinylated probe, 635/667 nm fluorescence (AID 1115).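 Also: probe is biotinylated aNog protein used at 0.15 µg/mL for 1 h at 4 C; z-score combines 667 nm fluorescence of each spot with its signal to noise.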 The note with it: higher = more signal.
For assay [9], the target named is Torsin-1A-interacting protein 1 (Homo sapiens) (UniProt Q5JTV8). The assay is described as follows: LAP1 binders from COS7 cell lysate, primary screen, small-molecule microarray, 635/667 nm fluorescence (AID 1116). To be noted: COS7-hLAP1 lysate binding, 635 nm fluorescence, higher = more signal.
Chain of Torsin-1A-interacting protein 1 (Homo sapiens) (Q5JTV8 whole entry, looked up): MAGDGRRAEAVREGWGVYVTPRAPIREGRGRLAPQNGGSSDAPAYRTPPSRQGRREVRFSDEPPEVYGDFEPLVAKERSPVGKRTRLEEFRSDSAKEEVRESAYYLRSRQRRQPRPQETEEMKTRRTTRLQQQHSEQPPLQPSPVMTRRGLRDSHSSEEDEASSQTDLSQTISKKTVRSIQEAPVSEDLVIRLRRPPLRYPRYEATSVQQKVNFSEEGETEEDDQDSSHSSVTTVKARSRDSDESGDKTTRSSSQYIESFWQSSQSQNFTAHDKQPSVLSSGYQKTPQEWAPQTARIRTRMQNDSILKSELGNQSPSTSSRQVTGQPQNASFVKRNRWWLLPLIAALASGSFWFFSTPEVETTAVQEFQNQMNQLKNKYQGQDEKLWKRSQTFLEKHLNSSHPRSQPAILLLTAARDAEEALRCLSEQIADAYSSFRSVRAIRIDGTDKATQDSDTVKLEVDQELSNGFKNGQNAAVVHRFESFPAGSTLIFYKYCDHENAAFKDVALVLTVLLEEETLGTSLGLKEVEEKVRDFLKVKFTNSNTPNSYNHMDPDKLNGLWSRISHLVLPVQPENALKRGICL
Assay [10] deals with Alpha-bungarotoxin (Bungarus multicinctus) (UniProt P60615). The assay is described as follows: alpha-bungarotoxin binders on microarray, profiling panel, artefact control for SMM control protein annotation, biochemical, small-molecule microarray, Alexa647 label, 635/667 nm fluorescence (AID 1117). The note with it: alpha-BTX-A647 binding fluorescence, higher = more signal.
Chain of Alpha-bungarotoxin (Bungarus multicinctus) (P60615 whole entry, looked up): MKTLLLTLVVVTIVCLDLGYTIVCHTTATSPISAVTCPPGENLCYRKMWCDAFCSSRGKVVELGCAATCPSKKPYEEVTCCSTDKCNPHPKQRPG
In the next assay the target is Albumin (Bos taurus) (UniProt P02769). The assay can be described thus: bovine serum albumin binders on microarray, profiling panel, artefact control for SMM control protein annotation, biochemical, small-molecule microarray, Alexa647 label, 635/667 nm fluorescence (AID 1118).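 Also: score merges 667 nm emission intensity and signal-to-noise per printed compound spot.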 The note with it: BSA-A647 binding, fluorescence 635 nm, higher = more signal.
Chain of Albumin (Bos taurus) (P02769 whole entry, looked up): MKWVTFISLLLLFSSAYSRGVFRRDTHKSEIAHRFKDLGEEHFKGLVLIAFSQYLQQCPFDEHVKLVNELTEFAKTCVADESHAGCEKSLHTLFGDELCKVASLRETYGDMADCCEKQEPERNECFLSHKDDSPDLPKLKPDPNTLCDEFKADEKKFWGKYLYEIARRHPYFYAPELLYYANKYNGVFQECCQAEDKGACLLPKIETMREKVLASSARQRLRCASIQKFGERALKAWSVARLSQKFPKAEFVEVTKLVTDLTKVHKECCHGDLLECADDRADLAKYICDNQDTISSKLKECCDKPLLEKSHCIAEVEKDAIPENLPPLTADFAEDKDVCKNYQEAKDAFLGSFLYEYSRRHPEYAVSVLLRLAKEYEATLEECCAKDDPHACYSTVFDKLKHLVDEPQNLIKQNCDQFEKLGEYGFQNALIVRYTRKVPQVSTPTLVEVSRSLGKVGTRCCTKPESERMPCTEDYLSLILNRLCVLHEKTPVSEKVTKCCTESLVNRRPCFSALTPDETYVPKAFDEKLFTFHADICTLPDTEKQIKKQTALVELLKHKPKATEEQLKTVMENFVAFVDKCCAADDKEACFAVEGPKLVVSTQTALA
Assay [11] in a line: small-molecule microarray binders of probe aXIP, primary screen, biochemical, NeuroSMM set, 635/667 nm fluorescence (AID 1119).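 Also: probe is the protein aXip251-270 applied at 1 µg/mL to compound-printed slides; binding of probe to printed compounds measured as 667 nm fluorescence plus signal to noise.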 To be noted: higher = more signal, called active from +8 up or from −8 down.
A short description of assay [12]: small-molecule binders of probe aNOTCH3, primary screen, biochemical, small-molecule microarray, 635/667 nm fluorescence (AID 1120).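 Also: probe is a biotin-tagged antibody raised against NOTCH3 rather than NOTCH3 protein; score merges spot fluorescence near 667 nm with spot signal to noise.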 The note with it: higher = more signal.
Assay [13] is described as follows: small-molecule binders of probe aNOTCH2, primary screen, biochemical, small-molecule microarray, 635/667 nm fluorescence (AID 1121).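 Also: score merges feature fluorescence read at 667 nm with its signal to noise.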 To be noted: higher = more signal.
Assay [14] concerns the target Carbonic anhydrase 2 (Homo sapiens) (UniProt P00918). The assay can be described thus: CAII small-molecule binders, profiling panel, biochemical, small-molecule microarray, Alexa647-labelled CAII (AID 1122). To be noted: CAII-A647 binding fluorescence, higher = more signal.
Assay [15] in a line: COS7 lysate on small-molecule microarray, probe aHis, 635 nm (AID 1123).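 Also: z-score combines 667nm fluorescence intensity with signal-to-noise per printed compound spot.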 The note with it: COS7 cell lysate, fluorescence, higher = more signal.
Assay [16] can be described thus: compound binding in COS7 lysate, probe aLAP1, primary screen, cell lysate, small-molecule microarray (AID 1124).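 Also: lysate comes from COS7 cells expressing LAP1 and is applied at 0.3 µg/mL; score merges spot fluorescence near 667 nm with signal-to-noise over triplicate slides.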 The note with it: probe aLAP1, fluorescence, higher = more signal.
The subject of the next assay is Sam68 (KHDRBS1). The assay is described as follows: Sam68 small-molecule binders, primary screen, biochemical, small-molecule microarray, 635 nm fluorescence (AID 1125).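 Also: score merges 667 nm channel intensity with signal to noise over triplicate slides.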 To be noted: small-molecule microarray binding, higher = more signal.
Assay [17] deals with Chordin-like protein 2 (CHRDL2). The assay is described as follows: CHRDL2 small-molecule binders, primary screen, biochemical, small-molecule microarray, 635 nm fluorescence (AID 1126).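 Also: printed compound slides probed with Chrdl2 protein at 4 µg/mL for 1 h at 4 C; score merges 667 nm emission intensity with signal to noise over three replicate slides.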 The note with it: small-molecule microarray binding, fluorescence 635 nm; higher = more signal.
In assay [18] the target is Concanavalin-A (Canavalia ensiformis) (UniProt P02866). The assay is described as follows: ConA small-molecule binders, primary screen, artefact control for SMM control protein annotation, biochemical, small-molecule microarray, Alexa647 label, 635 nm (AID 1127).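 Also: z combines 667 nm emission intensity with signal-to-noise across three replicate slides.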 The note with it: ConA-A647 binding fluorescence, higher = more signal.
Chain of Concanavalin-A (Canavalia ensiformis) (P02866 whole entry, looked up): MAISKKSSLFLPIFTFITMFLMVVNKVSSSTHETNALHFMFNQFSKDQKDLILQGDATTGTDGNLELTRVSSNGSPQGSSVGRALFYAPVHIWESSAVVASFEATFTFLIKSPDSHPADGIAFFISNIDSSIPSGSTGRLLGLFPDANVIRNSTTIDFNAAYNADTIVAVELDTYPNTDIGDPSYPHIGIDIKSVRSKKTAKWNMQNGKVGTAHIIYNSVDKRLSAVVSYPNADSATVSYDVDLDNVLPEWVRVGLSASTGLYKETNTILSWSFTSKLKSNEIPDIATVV

In the case of `C[C@]12C(=O)N(CCCCCO)[C@@H]3C(=O)N(c4ccc(Cl)cc4)CC=CC31O[C@@H]1/C=C\CCCOC(=O)C12` (stereo not given in full), the composite z-score was -1.86 in assay [1]; -1.95 in [3]; -0.811 in [4]; 1.22 in assay [5]; -0.23 in [6]; -0.138 in [7]. The composite z-score in [8] is -0.125; in assay [9], -0.579; in assay [10] it was -0.797; with Albumin (Bos taurus), 0.153; in [12], -0.376; in [13], -0.14. In addition, the composite z-score in [14] is -0.247; in assay [15], -0.947; in assay [16], -0.615; in the assay with Sam68 (KHDRBS1), -0.698; in assay [17], -1.12; in assay [18] it was -1.02. In addition, in assay [2], the z-score was -0.381. Also, in assay [11], the composite Z-score is 0.312 (inactive).
Regarding `COC(=O)[C@]1(Cc2ccccc2CN=[N+]=[N-])N=C(c2ccc(OCCCO)cc2)O[C@@H]1c1ccccc1CN=[N+]=[N-]`, the composite z-score is 0.0068 in [1]; -0.624 in assay [3]; -0.11 in assay [4]; -0.271 in assay [5]; -0.0346 in assay [6]; 0.246 in assay [7]. The composite z-score in assay [8] is 0.589; in [9], 1.39; in assay [10] it was 1.48; with Albumin (Bos taurus), -0.204; in assay [12] it was -0.0984; in [13] it was -0.0079. The composite z-score in assay [14] was 0.651; in assay [15] it was 1.75; in assay [16] it was 0.838; with Sam68 (KHDRBS1), 0.877; in assay [17] it was 0.31; in assay [18] it was 0.951. Moreover, the z-score in [2] was -2.91. Further, the composite Z-score in [11] was -0.206 (inactive).
Turning to `CC1CC/C=C\[C@H]2OC34C=CCN(Cc5ccccc5)C(=O)[C@H]3N(CCO)C(=O)[C@@H]4C2C(=O)O1` (stereo not given in full), the composite z-score was 0.442 in [1]; -0.51 in assay [3]; -0.556 in [4]; 0.0116 in assay [5]; 0.0597 in [6]; -0.0035 in assay [7]. For the same molecule, the composite z-score was 0.0169 in assay [8]; 1.62 in assay [9]; -0.4 in [10]; -0.897 with Albumin (Bos taurus); -0.0984 in assay [12]; -0.154 in [13]. Also, the composite z-score in assay [14] is 0.873; in [15] it was 0.368; in [16], 1.29; in the assay with Sam68 (KHDRBS1) it was 0.386; in assay [17] it was -0.793; in assay [18], -0.315. In assay [2], this molecule yielded a z-score of -0.0892. Further, the composite Z-score in assay [11] is 0.461 (inactive).
For `CCCN1C(=O)[C@@H]2Cc3c([nH]c4ccccc34)[C@@H](c3cccc(O)c3)N2C1=O`, the composite z-score was 0.672 in [1]; 0.326 in [3]; 0.0779 in [4]; -0.346 in assay [5]; -0.176 in assay [6]; -0.221 in assay [7]. In addition, the composite z-score is -0.0737 in [8]; -0.489 in assay [9]; 0.414 in [10]; -0.17 with Albumin (Bos taurus); -0.0967 in assay [12]; -0.0859 in [13]. Moreover, the composite z-score in assay [14] is -0.112; in [15], 0.207; in [16] it was 1.36; in the assay on Sam68 (KHDRBS1) it was 0.65; in [17], 0.426; in [18], 0.46. This molecule yielded a z-score in assay [2] of -0.197. Besides, the composite Z-score in [11] is -0.12 (inactive).
On to `O=C(Nc1cc(Br)ccc1C(=O)NCc1cccc(O)c1)c1ccccc1`, for which the composite z-score was 0.27 in assay [1]; 0.547 in assay [3]; 1.48 in assay [4]; 0.22 in assay [5]; 0.0297 in [6]; -0.252 in assay [7]. For the same molecule, the composite z-score is -0.75 in assay [8]; 0.888 in assay [9]; 1.36 in assay [10]; 0.8 in the assay with Albumin (Bos taurus); 0.151 in assay [12]; -0.0901 in assay [13]. Also, the composite z-score in assay [14] is 0.62; in assay [15], 0.891; in [16], 0.808; with Sam68 (KHDRBS1), 0.778; in [17] it was 0.279; in assay [18], 1.18. Moreover, the z-score in assay [2] was -2.32. Further, in assay [11], the composite Z-score is -0.0662 (inactive).
As to `COC(=O)[C@@]1(Cc2ccc(OC)cc2)[C@H]2c3cc(C(=O)N4CCCC4)n(CCc4ccc(O)c(OC)c4)c3C[C@H]2CN1C(=O)c1ccccc1`, the composite z-score was 0.333 in assay [1]; -0.448 in [3]; 0.346 in assay [4]; 0.225 in assay [5]; 0.114 in assay [6]; 0.03 in assay [7]. For the same molecule, the composite z-score in assay [8] is 1.03; in [9] it was 0.39; in assay [10], 0.184; with Albumin (Bos taurus) it was 0.952; in assay [12], 0.23; in assay [13] it was 0.12. Also, the composite z-score was 0.742 in assay [14]; 2.28 in assay [15]; 0.191 in assay [16]; -0.295 in the assay with Sam68 (KHDRBS1); -0.508 in [17]; 0.173 in assay [18]. In addition, in assay [2], the z-score is -0.917. For the same molecule, the composite Z-score in assay [11] was 0.683 (inactive).
